# PubChem BioAssay (Tox21)
# Unmarked numbers belong to inactive results. Results filed as inconclusive are left out. Calls of active or inactive are those of the source. Calls come from the whole dose curve; as a rule, active = well fitted curve in the direction sought with a large enough effect in the repeat runs; inconclusive = weak or mixed curves; inactive = no such curve, though single readings can be large; an effect the other way counts as inactive or inconclusive.
# Tested on: not listed separately
# Assay: Caspase-3/7 induction in CHO-K1 cells by small molecules, qHTS assay (AID 1346980); note: nearly all actives have a fitted effect of over 15% in size
# Conditions: CHO-K1 caspase-3/7 induction, Caspase-Glo luminescence, 17 h; series mostly up to 92.4 µM; caspase-3/7 activation: at the top concentration
# Procedure, shortened: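 Luminescent Caspase-Glo 3/7 read (30min, room temperature) quantified apoptosis induction. Cells were wild-type CHO-K1, treated with compound for 17hr at 37 C and 5% CO2.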
# % is set by controls: 0 for no effect and ±100 for the full control effect.
row,Structure (SMILES),caspase-3/7 activation
1,CN(C)CCN(Cc1ccsc1)c1ccccn1,1.65% [at 42.5 µM]
2,CCCCCCCCCOS(=O)(=O)O,0.793%
3,O=C(O)c1ccco1,-0.558%
4,CCCCO,-0.0186%
5,CN1Cc2cc(C(=O)N3CCC(C4CCNCC4)CC3)ccc2NC(CC(=O)O)C1=O (stereo unspecified),2% [at 42.5 µM]
6,COc1cc(Cl)c(OC)cc1N,-1.17%
7,O=C(NCCO[N+](=O)[O-])c1cccnc1,-0.804% [at 42.5 µM]
8,O=C(O)C1(C(=O)O)CCC1.[NH2-].[NH2-].[Pt+2],-0.81% [at 42.5 µM]
9,CC(COCCO)OCCO (stereo unspecified),0.562%
10,CCCCCCCCCCCC(=O)OC[C@@H](O)[C@H]1OC[C@H](OCCO)[C@H]1OCCO,-0.638%
11,O=S(=O)(Oc1ccc(Cl)cc1)c1ccccc1,-0.774%
12,CCOC(=O)Cc1cccc2ccccc12,0.491%
13,CCCCc1ncc(/C=C(\Cc2cccs2)C(=O)O)n1Cc1ccc(C(=O)O)cc1,0.0628% [at 42.5 µM]
14,CCOc1ccc(N=Nc2ccc(/C=C/c3ccc(N=Nc4ccc(OCC)cc4)cc3S(=O)(=O)O)c(S(=O)(=O)O)c2)cc1,1.58%
15,OCCNCc1ccccc1,0.241%
16,Cc1ccccc1S(=O)(=O)O,-1.48%
17,COCC(C)OC(C)=O (stereo unspecified),0.0222%
18,NS(=O)(=O)c1ccc(N2CCCCS2(=O)=O)cc1,-1.23% [at 42.5 µM]

row,Structure (SMILES),caspase-3/7 activation
1,Cc1nn(C)c(Oc2ccccc2)c1/C=N/OCc1ccc(C(=O)OC(C)(C)C)cc1,-0.653%
2,O=P(O)(OCc1ccccc1)OCc1ccccc1,-0.0141%
3,CCNc1cc(O)ccc1C,-3.36%
4,Nc1ccc([N+](=O)[O-])c(C(F)(F)F)c1,-0.113% [at 42.5 µM]
5,C=C1[C@H]2CC[C@@H]3[C@H]2C(C)(C)CCC[C@]13C,0.0171%
6,C1CCCNCCC1,-1.39%
7,Cc1ccc(C(C)OC(=O)C2(C)CCC(C(=O)O)C2(C)C)cc1 (stereo unspecified),0.838% [at 42.5 µM]
8,O=CC1CC=CCC1 (stereo unspecified),-1.16%
9,O=[N+]([O-])c1cccc(S(=O)(=O)O)c1,-0.724%
10,Cc1ccc(N=Nc2c(O)c(C(=O)O)cc3ccccc23)c(S(=O)(=O)O)c1,-0.118% [at 42.5 µM]
11,CC(C)(O)c1ccc(CNC(=O)c2cccnc2Oc2ccc(F)cc2)cc1,-0.703%
12,CN(Cc1ccc(C(C)(C)C)cc1)Cc1cccc2ccccc12,0.0806% [at 42.5 µM]
13,Nc1ccccc1S(=O)(=O)c1ccccc1,-1.16%
14,OCCN1CCN(CCCN2c3ccccc3C=Cc3ccccc32)CC1,-0.899% [at 42.5 µM]
15,O=C(OCCCCCCOC(=O)c1ccccc1)c1ccccc1,0.503%
16,Nc1ccc(N)c2c1C(=O)c1ccccc1C2=O,-4.76%
17,NCCCN1CCOCC1,0.513%

# Tested on: not listed separately
# Assay: Caspase-3/7 induction in HepG2 cells by small molecules, qHTS cell viability counter screen (AID 1346981); note: nearly all actives have a fitted effect of over 30% in size; note: potency is the fitted concentration of half-maximal effect
# Conditions: CellTiter-Fluor fluorescence, 17 h; series mostly up to 92.4 µM; activity change, negative = cytotoxicity: at the top concentration
# Procedure, shortened: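 After a 5-hr attachment period at 37 C and 5% CO2, wild-type HepG2 cells received compounds in DMSO. Sixteen hours later CellTiter-Fluor was dispensed and the fluorescent signal quantified after a further hour.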
Structure (SMILES),"activity change, negative = cytotoxicity",Potency
CN(C)CCN(Cc1ccsc1)c1ccccn1,8.04% [at 42.5 µM],–
O=C(O)c1ccco1,1.61%,–
CCCCO,6.68%,–
CN1Cc2cc(C(=O)N3CCC(C4CCNCC4)CC3)ccc2NC(CC(=O)O)C1=O (stereo unspecified),3.67% [at 42.5 µM],–
O=C(NCCO[N+](=O)[O-])c1cccnc1,5.56% [at 42.5 µM],–
CC(COCCO)OCCO (stereo unspecified),4.17%,–
CCCCCCCCCCCC(=O)OC[C@@H](O)[C@H]1OC[C@H](OCCO)[C@H]1OCCO,-0.161%,–
O=S(=O)(Oc1ccc(Cl)cc1)c1ccccc1,5.27%,–
CCOC(=O)Cc1cccc2ccccc12,1.95%,–
CCCCc1ncc(/C=C(\Cc2cccs2)C(=O)O)n1Cc1ccc(C(=O)O)cc1,-2.24% [at 42.5 µM],–
CCOc1ccc(N=Nc2ccc(/C=C/c3ccc(N=Nc4ccc(OCC)cc4)cc3S(=O)(=O)O)c(S(=O)(=O)O)c2)cc1,–,42.6 µM (active)
OCCNCc1ccccc1,-2.25%,–
Cc1ccccc1S(=O)(=O)O,4.02%,–
COCC(C)OC(C)=O (stereo unspecified),7.88%,–
O=[N+]([O-])c1cccc(S(=O)(=O)O)c1,4.17%,–
Cc1ccc(N=Nc2c(O)c(C(=O)O)cc3ccccc23)c(S(=O)(=O)O)c1,–,29.7 µM (active)
CN(Cc1ccc(C(C)(C)C)cc1)Cc1cccc2ccccc12,10.7% [at 42.5 µM],–
Nc1ccccc1S(=O)(=O)c1ccccc1,0.69%,–
O=C(OCCCCCCOC(=O)c1ccccc1)c1ccccc1,2.17%,–

# Target: Nuclear receptor subfamily 1 group I member 2 (Homo sapiens) (UniProt O75469)
# Sequence (O75469 whole entry, looked up): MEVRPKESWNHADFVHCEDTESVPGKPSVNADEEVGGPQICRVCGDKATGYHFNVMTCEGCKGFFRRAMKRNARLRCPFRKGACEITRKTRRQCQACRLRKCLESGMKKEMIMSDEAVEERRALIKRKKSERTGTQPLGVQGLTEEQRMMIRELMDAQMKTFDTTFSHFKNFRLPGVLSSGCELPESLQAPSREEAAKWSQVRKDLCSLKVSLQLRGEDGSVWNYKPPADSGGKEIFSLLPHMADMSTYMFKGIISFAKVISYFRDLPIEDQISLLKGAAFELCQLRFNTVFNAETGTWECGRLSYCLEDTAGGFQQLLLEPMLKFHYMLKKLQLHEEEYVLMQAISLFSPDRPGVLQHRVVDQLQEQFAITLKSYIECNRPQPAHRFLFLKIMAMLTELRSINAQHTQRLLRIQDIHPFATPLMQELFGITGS
# Assay: Human pregnane X receptor (PXR) small molecule agonists, qHTS assay (AID 1346982); note: nearly all actives have a fitted effect of over 35% in size; note: potency is the fitted concentration of half-maximal effect
# Conditions: PXR-Luc HepG2, CYP3A4 luciferase reporter, 24 h; series mostly up to 92.4 µM; activation: at the top concentration
# Procedure, shortened: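 Tox21 qHTS; PXR-Luc HepG2; compounds pinned from DMSO; 24 hr, 37 C; ONE-Glo luciferase detection, 30 min room temperature.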
Structure (SMILES),activation,Potency
CN(C)CCN(Cc1ccsc1)c1ccccn1,-1.54% [at 42.5 µM],–
CCCCCCCCCOS(=O)(=O)O,8.91%,–
O=C(O)c1ccco1,-1.42%,–
CN1Cc2cc(C(=O)N3CCC(C4CCNCC4)CC3)ccc2NC(CC(=O)O)C1=O (stereo unspecified),-6.56% [at 42.5 µM],–
COc1cc(Cl)c(OC)cc1N,–,48.6 µM (active)
O=C(O)C1(C(=O)O)CCC1.[NH2-].[NH2-].[Pt+2],-9.54% [at 42.5 µM],–
O=S(=O)(Oc1ccc(Cl)cc1)c1ccccc1,–,54.5 µM (active)
CCOC(=O)Cc1cccc2ccccc12,16.3%,–
CCOc1ccc(N=Nc2ccc(/C=C/c3ccc(N=Nc4ccc(OCC)cc4)cc3S(=O)(=O)O)c(S(=O)(=O)O)c2)cc1,1.14%,–
OCCNCc1ccccc1,-7.48%,–
Cc1ccccc1S(=O)(=O)O,5.58%,–
COCC(C)OC(C)=O (stereo unspecified),5.28%,–
NS(=O)(=O)c1ccc(N2CCCCS2(=O)=O)cc1,4.12% [at 42.5 µM],–
Cc1nn(C)c(Oc2ccccc2)c1/C=N/OCc1ccc(C(=O)OC(C)(C)C)cc1,–,38.6 µM (active)
O=P(O)(OCc1ccccc1)OCc1ccccc1,-1.21%,–
CCNc1cc(O)ccc1C,–,48 µM (active)
Nc1ccc([N+](=O)[O-])c(C(F)(F)F)c1,-5.25% [at 42.5 µM],–
C=C1[C@H]2CC[C@@H]3[C@H]2C(C)(C)CCC[C@]13C,15.8%,–
C1CCCNCCC1,-1%,–
Cc1ccc(C(C)OC(=O)C2(C)CCC(C(=O)O)C2(C)C)cc1 (stereo unspecified),9.7% [at 42.5 µM],–
O=CC1CC=CCC1 (stereo unspecified),9.96%,–
Cc1ccc(N=Nc2c(O)c(C(=O)O)cc3ccccc23)c(S(=O)(=O)O)c1,16.8% [at 42.5 µM],–
CC(C)(O)c1ccc(CNC(=O)c2cccnc2Oc2ccc(F)cc2)cc1,–,54.5 µM (active)
OCCN1CCN(CCCN2c3ccccc3C=Cc3ccccc32)CC1,–,6.68 µM (active)
O=C(OCCCCCCOC(=O)c1ccccc1)c1ccccc1,-4.05%,–
Nc1ccc(N)c2c1C(=O)c1ccccc1C2=O,-30.8%,–
NCCCN1CCOCC1,15.3%,–
